Measured values reported in ChEMBL document CHEMBL4808148, “HDAC6 screening dataset using tau-based substrate in an enzymatic assay yields selective inhibitors and activators” (2021).
Among all 5,600 compounds or so, about 150 (2.7%) showed an effect of 50% or more. Only a selection was taken, and strong results are over-represented in it overall.

Experiments:
[1] = target: T1, Protein deacetylase HDAC6 (Homo sapiens) (UniProt Q9UBN7); conditions: at 10 µM
T1 sequence (whole entry): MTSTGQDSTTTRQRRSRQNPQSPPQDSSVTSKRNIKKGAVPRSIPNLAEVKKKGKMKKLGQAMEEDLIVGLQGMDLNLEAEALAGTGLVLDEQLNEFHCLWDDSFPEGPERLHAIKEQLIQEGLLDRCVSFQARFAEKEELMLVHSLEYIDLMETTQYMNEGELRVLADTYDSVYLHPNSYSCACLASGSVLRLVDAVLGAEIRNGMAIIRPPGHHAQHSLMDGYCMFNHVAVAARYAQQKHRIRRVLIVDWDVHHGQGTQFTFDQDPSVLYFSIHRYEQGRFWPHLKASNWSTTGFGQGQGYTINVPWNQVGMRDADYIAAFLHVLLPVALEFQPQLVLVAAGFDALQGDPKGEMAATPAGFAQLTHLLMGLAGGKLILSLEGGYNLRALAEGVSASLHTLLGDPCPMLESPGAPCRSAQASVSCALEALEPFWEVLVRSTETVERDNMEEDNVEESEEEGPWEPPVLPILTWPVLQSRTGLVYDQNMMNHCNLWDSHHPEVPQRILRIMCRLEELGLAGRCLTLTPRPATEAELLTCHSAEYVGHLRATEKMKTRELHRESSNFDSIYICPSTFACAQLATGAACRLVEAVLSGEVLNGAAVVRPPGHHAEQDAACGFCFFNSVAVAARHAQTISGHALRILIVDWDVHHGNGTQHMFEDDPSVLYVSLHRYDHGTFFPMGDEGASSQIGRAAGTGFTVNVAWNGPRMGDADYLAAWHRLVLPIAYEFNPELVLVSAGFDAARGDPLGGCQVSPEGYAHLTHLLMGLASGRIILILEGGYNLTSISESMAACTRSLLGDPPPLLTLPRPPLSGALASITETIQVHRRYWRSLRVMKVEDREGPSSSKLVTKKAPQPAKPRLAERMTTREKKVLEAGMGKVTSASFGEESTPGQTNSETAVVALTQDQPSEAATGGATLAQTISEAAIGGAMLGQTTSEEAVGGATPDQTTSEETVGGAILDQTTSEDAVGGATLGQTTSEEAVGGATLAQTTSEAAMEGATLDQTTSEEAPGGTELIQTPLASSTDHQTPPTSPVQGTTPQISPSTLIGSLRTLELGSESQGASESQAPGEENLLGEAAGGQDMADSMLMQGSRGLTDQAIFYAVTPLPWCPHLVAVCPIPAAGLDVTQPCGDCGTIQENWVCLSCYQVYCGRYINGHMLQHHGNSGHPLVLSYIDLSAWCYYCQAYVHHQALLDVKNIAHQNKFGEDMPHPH

[2] = target: Protein deacetylase HDAC6 (Homo sapiens) (UniProt Q9UBN7); conditions: at 10 µM; remark: listed apart in the source

| Molecule | inhibition [1] | inhibition [2] |
| --- | --- | --- |
| Cc1nccc2[nH]c(=O)ccc12 | -0.8% |  |
| Cc1ccc(O)c(/N=N/c2ccccc2)n1 | 99.5% |  |
| O=C(c1ccc2c(c1)OCO2)N1CCCCC1 | -4.9% |  |
| N=C(N)c1cc2ccc(OC(=O)c3cccs3)cc2s1 | 98.3% |  |
| CN1CCC(NC(=O)c2cc(-c3c(O)cc(O)cc3Oc3ccc([N+](=O)[O-])cc3)on2)CC1 | -7.8% |  |
| C=C1CC/C=C(\C)CC[C@@H]2[C@@H]1CC2(C)C | 2.39% |  |
| N#CCC1(n2cc(-c3ncnc4[nH]ccc34)cn2)CN(C2CCN(C(=O)c3ccnc(C(F)(F)F)c3F)CC2)C1 | -4.32% |  |
| COc1ccc(-c2cc(=O)c3c(O)c(OC)c(O)cc3o2)cc1OC | 58.5% |  |
| COc1c(C)cnc(Cn2cc(C#CCC(C)(C)O)c3c(Cl)nc(N)nc32)c1C | 0.42% |  |
| O=C(O)c1cccc(-c2noc(-c3ccccc3F)n2)c1 | 99.8% |  |
| O=C1Nc2c(ccc(Cl)c2Cl)/C1=N\O | 1.23% |  |
| COc1ccc(CNC(=O)Nc2ncc([N+](=O)[O-])s2)cc1 | 64.8% |  |
| O=C(/C=C/c1ccc(O)c2c1[C@@H](C(=O)O[C@H](Cc1ccc(O)c(O)c1)C(=O)O)[C@H](c1ccc(O)c(O)c1)O2)O[C@H](Cc1ccc(O)c(O)c1)C(=O)O | 3.93% |  |
| C=CC(=O)O | 0.87% |  |
| COc1cc(Cc2cnc(N)nc2N)cc(OC)c1OC | -5.72% |  |
| CC(=O)N[C@H](Cc1c[nH]c2ccccc12)C(=O)OCc1cc(C(F)(F)F)cc(C(F)(F)F)c1 | -8.38% |  |
| COC(=O)C1=C(C)NC(C)=C(C(=O)OC/C=C/c2ccccc2)C1c1cccc([N+](=O)[O-])c1 (stereo not drawn) | -8.71% |  |

| Molecule | inhibition [1] | inhibition [2] |
| --- | --- | --- |
| SPIRAMYCIN, CHEMBL6195749 |  | -1.63% |
| CC[N+](CC)(CC)CCOc1ccc(/C=C/c2ccccc2)cc1 | -3.25% |  |
| COc1ccc(-c2cc(=O)c3c(O)cc(O)cc3o2)cc1O | 52.3% |  |
| Cn1ccc2cc(NC(=O)Nc3cccnc3)ccc21 | 39.6% |  |
| O=c1c(O)c(-c2ccc(O)cc2O)oc2cc(O)cc(O)c12 | 2.84% |  |
| Cc1[nH]c(/C=C2\C(=O)Nc3ccccc32)c(C)c1CCC(=O)O | 8.55% |  |
| N#C/C(=C\c1ccc(O)c(O)c1)C(=O)NCCCCc1ccccc1 | 1.74% |  |
| CCCC[C@]1(CC)CS(=O)(=O)c2cc(CNC(CC(=O)O)CC(=O)O)c(OC)cc2[C@@H](c2ccccc2)N1 | 0.63% |  |
| O=C(/C=C/c1ccc(O)c(O)c1)OCCc1ccccc1 | 13.8% |  |
| O=C(O)Cc1cccc2c(=O)cc(-c3ccccc3)oc12 | 2.51% |  |
| Fc1ccc(-c2nc(-c3c(F)cccc3F)[nH]c2-c2ccncc2)cc1 | -5.55% |  |
| COc1cc2c(cc1OC)-c1c(C)c3ccc(OC)c(OC)c3c[n+]1CC2 | -0.34% |  |
| O=C(NCc1ccc2c(c1)OCO2)c1c(Cl)cccc1Cl | 3.64% |  |
| COc1ccc(CNC(=O)c2sc3nc(C)cc(C)c3c2N)cc1 | 13.2% |  |
| Cc1cc(C(=O)N2Cc3cnn(C)c3Nc3ccccc32)ccc1CNC(=O)N1CCC[C@H]1C(=S)N1CCCN(C)CC1 | -1.87% |  |
| CC(=O)C1=C(O)C=C2Oc3c(C(C)=O)c(O)c(C)c(O)c3[C@@]2(C)C1=O | -7.8% |  |
